The source of these data is PubChem BioAssay AID743354 (Broad Institute, 2014).

Results with a measured potency or affinity are listed apart. Activity calls are given as the source filed them.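 Rule for the calls: active = cytotoxic signal drop with a fitted half-maximal concentration at most twice the top valid tested dose; inconclusive = flat fit with moderate signal loss, or poor fit quality; inactive = opposite effect, flat response, or potency beyond limit.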

This assay is described as follows: HEK293 cell cytotoxicity, dose response, cytotoxicity control, luminescence, dry powder, set 12 (AID 743354). The conditions noted are these: HEK293T viability, CellTiter-Glo ATP luminescence, 72 h; series mostly up to 26 µM.
`CNS(=O)(=O)c1ccc(N2CCN(C(=O)c3ccc4c(c3)OCO4)CC2)cc1`: the outcome was inactive. Then `CC(=O)c1ccc(N2CC3(CN(C(=O)c4ccc5c(c4)OCO5)C3)C2)cc1`, with “inactive”; and `CN1c2ccc(-c3cccc(F)c3)cc2[C@H]2[C@H](CCN2C(=O)CCCCCCC(=O)O)[C@H]1CO`, with “inactive”.

With `CC(=O)c1ccc(N2CCN(C(=O)c3ccccc3Cl)CC2)cc1`, the call was inactive. As for `CC(=O)c1ccc(NCCNC(=O)c2ccc3c(c2)OCO3)cc1`, the molecule was classed as inactive.

For the molecule `CN1c2ccc(-c3ccc(F)cc3)cc2[C@H]2[C@H](CCN2C(=O)Cc2ccccn2)[C@H]1CO`, the result was inactive.

Regarding `COCC(=O)N1CC[C@@H]2[C@@H](CO)N(C)c3ccc(-c4cccc(F)c4)cc3[C@@H]21`, the molecule was classed as inactive. Take `CNC(=O)c1ccc(N2CCN(C(=O)c3ccc4c(c3)OCO4)CC2)cc1`: the call was inactive. Regarding `COC(=O)c1ccc(N2CCN(C(=O)c3ccc4c(c3)OCO4)CC2)cc1`, the call was inactive. In the case of `COc1ccccc1C(=O)N1CCN(c2ccc(C(C)=O)cc2)CC1`, the result was inactive. With `COc1ccccc1NC(=O)N1CC[C@@H]2[C@@H](CO)N(C)c3ccc(-c4ccc(F)cc4)cc3[C@@H]21` the entry was “inactive”.

In the case of `CN1c2ccc(-c3cccc(F)c3)cc2[C@H]2[C@H](CCN2C(=O)Cc2ccccc2)[C@H]1CO`, the call was inactive.

With `CN(C)C(=O)c1ccc(N2CCN(C(=O)c3ccc4c(c3)OCO4)CC2)cc1`, the molecule was called inactive. With `CCC(=O)N1CC[C@@H]2[C@@H](CO)N(C)c3ccc(-c4ccc(F)cc4)cc3[C@@H]21` the entry was “inactive”; with `CC(=O)c1ccc(N2CCN(C(=O)c3ccc4c(c3)OCO4)[C@H](C)C2)cc1`, “inactive”; with `COc1ccc(NC(=O)N2CC[C@@H]3[C@@H](CO)N(C)c4ccc(-c5ccc(F)cc5)cc4[C@@H]32)cc1`, “inactive”. In the case of `CC(C)NC(=O)N1CC[C@@H]2[C@@H](CO)N(C)c3ccc(-c4cccc(F)c4)cc3[C@@H]21`, the result was inactive. With `CN1c2ccc(-c3cccc(F)c3)cc2[C@@H]2[C@@H](CCN2C(=O)c2ccc3c(c2)OCO3)[C@@H]1CO` the entry was “inactive”; with `COc1ccccc1NC(=O)N1CC[C@@H]2[C@@H](CO)N(C)c3ccc(-c4cccc(F)c4)cc3[C@@H]21`, “inactive”; with `COc1cccc(NC(=O)N2CC[C@@H]3[C@@H](CO)N(C)c4ccc(-c5cccc(F)c5)cc4[C@@H]32)c1`, “inactive”. Regarding `CC(=O)c1ccc(N2CCN(C(=O)c3ccc4c(c3)OCO4)CC2)cc1`, the call was inactive. As to `CN1c2ccc(-c3ccc(F)cc3)cc2[C@H]2[C@H](CCN2C(=O)Nc2cc(F)ccc2F)[C@H]1CO`, the outcome was inactive. As to `CN1c2ccc(-c3ccc(F)cc3)cc2[C@H]2[C@H](CCN2C(=O)Cc2cccnc2)[C@H]1CO`, the outcome was inactive. Take `CCCNC(=O)N1CC[C@@H]2[C@@H](CO)N(C)c3ccc(-c4ccc(F)cc4)cc3[C@@H]21`: the result was inactive. On to `CN1c2ccc(-c3cccc(F)c3)cc2[C@@H]2[C@@H](CCN2C(=O)c2ccc3c(c2)OCO3)[C@H]1CO`, for which the molecule was called inactive.

As to `CN1c2ccc(-c3cccc(F)c3)cc2[C@H]2[C@H](CCN2C(=O)Nc2ccccc2F)[C@H]1CO`, the result was inactive. Turning to `CC(C)NC(=O)N1CC[C@@H]2[C@@H](CO)N(C)c3ccc(-c4ccc(F)cc4)cc3[C@@H]21`, the molecule was classed as inactive.

Take `COc1ccc(NC(=O)N2CC[C@@H]3[C@@H](CO)N(C)c4ccc(-c5cccc(F)c5)cc4[C@@H]32)cc1`: the call was inactive. Take `CN1c2ccc(-c3ccc(F)cc3)cc2[C@H]2[C@H](CCN2C(=O)Nc2ccc(F)cc2)[C@H]1CO`: the molecule was classed as inactive. For the molecule `CN1c2ccc(-c3cccc(F)c3)cc2[C@H]2[C@H](CCN2C(=O)c2ccc3c(c2)OCO3)[C@@H]1CO`, the outcome was inactive. `CCCCCCCC(=O)N1CC[C@@H]2[C@@H](CO)N(C)c3ccc(-c4cccc(F)c4)cc3[C@@H]21`: the molecule was called inactive.

For the molecule `CN1c2ccc(-c3cccc(F)c3)cc2[C@H]2[C@H](CCN2C(=O)Cc2cccnc2)[C@H]1CO`, the result was inactive.
